NIH3T3 tox – NIH 3T3 cell cytotoxicity; NIH 3T3 viability, CellTiter-Glo ATP luminescence, 48-72 h; Potency, µM (titrated, usually from 96.7 µM), without a hit: at the top dose activity change, negative = cytotoxicity, most hits filed as inhibitors; hit rate 4.3% among 94,000; AID 1345082; note: % is set by controls: 0 for no effect and ±100 for the full control effect; nearly all actives have a fitted effect of over 55% in size
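Cytotoxicity was measured by CellTiter-Glo ATP luminescence after 48 or 72 h compound exposure at 37 °C. Mouse NIH 3T3 fibroblasts were seeded at 400 cells/well and dosed by 23 nL pin transfer.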
HEK cytotox – HEK 293 cell cytotoxicity. HEK 293 viability, ATP luminescence (CellTiter-Glo), 48-72 h. Potency, µM (highest dose often 115 µM), for inactives: top-dose activity change, negative = cytotoxicity, actives largely listed as inhibitors. hit rate 6.6% among 94,000. AID 1345083; note: % is set by controls: 0 for no effect and ±100 for the full control effect; nearly all actives have a fitted effect of over 60% in size
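HEK 293 cells at 250 cells/well were exposed to compounds by pintool transfer for 48 or 72 hr at 37 degree Celsius, 5% CO2. Viability was read as ATP-coupled luminescence with CellTiter-Glo after 10 min at room temperature.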
FLuc inh-1 – inhibitors of firefly (Photinus pyralis) luciferase; P08659; hit rate 2.5% among 76,000; AID 1347043; purified P. pyralis luciferase, luminescence, biochemical; Potency, µM (highest dose often 115 µM), usual class: inhibitors; note: % is set by controls: 0 for no effect and ±100 for the full control effect; nearly all actives have a fitted effect of over 65% in size
Target sequence (P08659 whole entry, looked up): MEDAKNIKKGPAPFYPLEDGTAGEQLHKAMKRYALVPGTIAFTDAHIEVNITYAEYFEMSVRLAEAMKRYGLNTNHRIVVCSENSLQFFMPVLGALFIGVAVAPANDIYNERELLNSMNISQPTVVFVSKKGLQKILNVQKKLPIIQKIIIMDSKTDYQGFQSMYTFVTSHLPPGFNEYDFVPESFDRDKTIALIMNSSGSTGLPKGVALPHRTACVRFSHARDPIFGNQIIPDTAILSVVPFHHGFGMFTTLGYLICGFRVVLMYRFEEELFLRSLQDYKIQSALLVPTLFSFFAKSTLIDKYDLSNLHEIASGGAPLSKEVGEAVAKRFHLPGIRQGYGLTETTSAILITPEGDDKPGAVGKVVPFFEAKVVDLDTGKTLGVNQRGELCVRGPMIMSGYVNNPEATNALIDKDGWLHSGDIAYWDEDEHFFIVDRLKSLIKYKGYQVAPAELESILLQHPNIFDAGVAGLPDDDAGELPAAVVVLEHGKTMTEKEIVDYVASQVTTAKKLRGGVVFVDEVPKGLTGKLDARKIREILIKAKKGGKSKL
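Biochemical qHTS: compound (6-point titration) added to 10uM D-luciferin plus 10uM ATP in Tris acetate pH 7.5 buffer with Mg, Tween-20 and BSA, then purified enzyme at 10nM; light output imaged.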
hNpr1 antagonist – antagonists of human natriuretic peptide receptor Npr1 | AID 1347048 | HEK293 hNpr1 GloSensor cGMP, ANP-stimulated luminescence | hit rate 1.6% among 76,000 | P16066 | Potency, µM (doses to about 46.3 µM), for the others: top-dose activity change, negative = inhibition, hits mostly inhibitors; calls by dose curve; note: % is set by controls: 0 for no effect and ±100 for the full control effect; nearly all actives have a fitted effect of over 60% in size
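HEK293 cells stably expressing human Npr1 and cGMP GloSensor pGS-40F, loaded 2 h with 2% GloSensor reagent, given compound 30 min at room temperature. Luminescence read before and 20 min after 0.1 nM hNppA.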
FLuc SDR -ATP – firefly luciferase binding stabilization, ATP absent; Purified FLuc-C-HiBiT, Nano-Glo HiBiT luminescence, no ATP; Potency, µM (series often up to 32.7 µM), inactives show top-dose activation (signal gain), hits mostly activators; hit rate 7.8% among 1,300; shares compounds with FLuc inh-1; note: nearly all actives have a fitted effect of over 55% in size
FLuc SDR ATP – binders stabilizing firefly luciferase, plus ATP; shares compounds with FLuc inh-1; purified FLuc-C-HiBiT + ATP, HiBiT complementation luminescence; Potency, µM (titrated, usually from 32.7 µM), inactives show top-dose activation (gain of signal), most hits filed as activators; hit rate 8.7% among 1,300; AID 1963319;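 note: signal reports ligand binding via conformational change of the enzyme rather than luciferase catalysis; % of control where 0% means no effect; nearly all actives have a fitted effect of over 55% in size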
FLuc inh-2 – blocks firefly luciferase enzymatic activity. hit rate 42% among 1,300. shares compounds with FLuc inh-1. Potency, µM (doses to about 32.7 µM), inactives show at the highest dose activity change, negative = inhibition, actives largely listed as inhibitors. purified FLuc-C-HiBiT enzyme, luciferin luminescence. AID 1963320; note: % is set by controls: 0 for no effect and ±100 for the full control effect; nearly all actives have a fitted effect of over 70% in size
Numbers without * were called inactive; i = inactive; ? = inconclusive; . = no result given; [ ] = dose if it differs, or a comment. Only some compounds are listed: those with a hit (about 11% of all), similar ones and a draw of the others. Unless noted, calls come from the whole dose curve; as a rule, active = well fitted curve in the direction sought with a large enough effect; inconclusive = small, poorly fitted or top-dose-only effect, or another doubt; inactive = no such curve, though single readings can be large; an effect the other way counts as inactive or inconclusive. Potency is the fitted concentration of half-maximal effect.

SMILES	NIH3T3 tox	HEK cytotox	FLuc inh-1	hNpr1 antagonist	FLuc SDR -ATP	FLuc SDR ATP	FLuc inh-2
COc1ccc(-c2cnc(Nc3ccccc3)c3c2CCO3)cn1	?	?	3.5µM*	?	19%[49.3 µM]	12%[49.3 µM]	?
CC(=O)Nc1ccc(CN(Cc2ccc(NC(C)=O)cc2)C[C@H]2C[C@@H]3CCN2C[C@@H]3c2cc(-c3ccco3)nc(C)n2)cc1	0%	4%	i	-2%	.	.	.
CC(C)OCCCNC(=O)C1CCCN1Cc1ccc(-c2cncnc2)cc1 (centres undefined)	-16%	-1%	.	.	.	.	.
O=C(NCc1ccco1)c1cccc2c1CCN2C(=O)Nc1ccc(F)cc1	?	?	2.2µM*	?	?	1.8µM*	1.1µM*
O=C(c1cn2cc(-c3ccccc3)sc2n1)N1CCCCC1	-33%[138 µM]	?	.	.	.	.	.
CNC(=O)c1cccc(-c2cnc(Nc3ccc(Cl)cn3)c3c2CCO3)c1	?	?	3.2µM*	?	18%[49.3 µM]	17%[49.3 µM]	?
COc1ccccc1-c1nc(-c2cccc(C(=O)O)c2)no1	.	.	.	.	8.8µM*	0.007µM*	0.0062µM*
Clc1ccc(-n2ncc3c(NC4CCCC4)ncnc32)cc1	.	.	.	.	?	?	1.2µM*
CC1CCCN(C(=O)c2cc3ccc4cccnc4c3[nH]2)C1 (centres undefined)	.	.	.	.	3.9µM*	2.5µM*	0.56µM*
CC(=O)N1CCCN(c2ccc(-c3nc(-c4ccccc4F)no3)cn2)CC1	1%	-1%	13µM*	-3%	13%	?	?
Cn1ncc2c(C(=O)NCc3cccc(C(F)(F)F)c3)cc(-c3ccc(Cl)cc3Cl)nc21	?	-3%	.	.	.	.	.
Nc1ncnc2c1ncn2[C@@H]1O[C@H](CO)[C@@H](O)[C@@H]1O	.	.	.	.	11%	11%	-9%
O=C(COc1ccccc1[N+](=O)[O-])Nc1cccc(-c2nc3ccccc3s2)c1	.	.	.	.	12%	10%	-14%
COc1ccc(-n2c(=O)c(C(=O)NCC(F)F)nc3cccnc32)cc1	-14%	4%	.	.	.	.	.
CCN(CC)S(=O)(=O)c1ccc2nc(NC(=O)c3cccnc3)sc2c1	.	.	.	.	16%	11%	?
CC1CCCN(c2ncnc3c2cnn3-c2ccc(F)cc2)C1 (centres undefined)	.	.	.	.	2.2µM*	?	0.7µM*
O=C(NCc1ccccc1)O[C@H]1COCCN(c2nc3ccccc3o2)C1	-9%[138 µM]	-21%[172 µM]	i	0%[70.6 µM]	.	.	.
O=C(Nc1ccc(-c2nc3ccccc3s2)c(O)c1)c1ccc(Br)cc1	.	.	.	.	15%	10%	5%
COc1ccc(NC(=O)C2CCN(C(=O)c3ncn4c3COC(c3ccccc3)C4)CC2)cc1OC (centres undefined)	0%	12%	5.6µM*	-2%	13%	?	3.5µM*
FC(F)(F)c1ccc(CN2CCC3(CC(c4cccnc4)=NO3)C2)cc1 (centres undefined)	-17%	?	.	.	.	.	.
CCOc1ccc(C(=O)NC2CCCN(c3cc(-c4ccccc4)[nH]n3)C2)cc1 (centres undefined)	?	?	?	-17%	.	.	.
CC(C)C[C@@H]1N[C@H](C(=O)N2CCOCC2)Cc2cn(Cc3cccnc3)c3cccc1c23	-15%[138 µM]	-26%[172 µM]	i	-12%[70.6 µM]	.	.	.
c1ccc(-c2noc(-c3ccc4ccccc4c3)n2)cc1	.	.	.	.	36%	?	0.7µM*
O=C(NCCc1ccccc1)C1CCN(C(=O)c2ncn3c2COC(c2ccccc2)C3)CC1 (centres undefined)	i	0%	3.2µM*	0%	11%	?	2.5µM*
CN1CC(=O)N(C2CCCC2)Cc2c(NCc3cccc(C(F)(F)F)c3)ncnc21	?	35µM*	.	.	.	.	.
SMILES	NIH3T3 tox	HEK cytotox	FLuc inh-1	hNpr1 antagonist	FLuc SDR -ATP	FLuc SDR ATP	FLuc inh-2
CN1CCCCCCN(C(=O)Nc2ccc3c(c2)OCCO3)CCC1=O	-11%	-1%	4.5µM*	-29%	29%	?	9.9µM*
CN(C)c1ccc(-c2nc(C3CCOC3)no2)cc1 (centres undefined)	-33%	?	4µM*	?	24%	?	?
CN(C)CCN1CC2(CCCN(C(=O)CN(C)c3ccccc3)C2)CCC1=O (centres undefined)	?	i	i	-2%	.	.	.
COc1ccc(NC(=O)O[C@@H]2CO[C@H]3[C@@H]2OC[C@@H]3NC(=O)Nc2ccc(C(C)C)cc2)cc1	-16%	-18%	i	0%	.	.	.
O=C(COc1ccccc1Cl)Nc1ccc(-c2nc3ccccc3s2)cc1	.	.	.	.	12%	8%	-5%
CCC1=C(C(=O)OC)C(c2ccc(OC)cc2OC)N2C(CC(=O)N3CCOCC3)=CSC2=N1 (centres undefined)	i	-3%	i	-15%	.	.	.
O=C1N(c2ccccc2)C[C@H]2CN(Cc3ccccc3)CCN12	-18%[138 µM]	-26%[172 µM]	14µM*	-21%[70.6 µM]	10%[49.3 µM]	11%[49.3 µM]	?
O=C(Nc1cccnc1)c1cc(-c2ccc(Cl)cc2)on1	.	.	.	.	15%	14%	?
COc1ccc2nc(-c3ccc(N4CCN(C(=O)OC(C)(C)C)CC4)cc3)sc2c1	.	.	.	.	16%	9%	?
O=C(NC1CCCN(c2cc(-c3ccc(F)cc3)[nH]n2)C1)c1ccc2ncccc2c1 (centres undefined)	?	?	4.5µM*	-19%	-3%	-3%	8.8µM*
COc1cccc(N2C(=O)NC(=NC3CCCC3)C23CCN([S+](=O)([O-])c2cccc(C(F)(F)F)c2)C3)c1 (centres undefined)	-19%	-26%	.	.	.	.	.
O=C(Nc1ccc([C@H]2OCC(=O)N(C3CCOCC3)[C@@H]2CO)cc1)c1ccc(C(F)(F)F)cc1	-18%	-5%	10µM*	0%	?	15%	?
